Screens from PubChem BioAssay.
Shown are actives, neighbours in structure and some others; about 7.4% of the full set was active somewhere.
M1 ag = M1 muscarinic receptor agonists, primary screen, CHO-M1 cells, Fluo-4 calcium, agonist mode; Muscarinic acetylcholine receptor M1; Fluo-4 calcium fluorescence; stronger effect = higher value; B-score at 10 µM; 3% of 64,000 active;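 active = fluorescence rise, raw or as B-score row- and column-corrected plate score, outside the 99.7% band of its plate's samples, either direction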
D1 allo mod = D1 CRE-luciferase signal change, two-sided – cell-based, HEK293 D1, dopamine EC30, D1 allosteric modulator project, primary screen. D(1A) dopamine receptor (Homo sapiens), P21728. dopamine EC30 potentiation; actives deviate in either direction. B-score at 10 µM. 5.9% of 58,000 active. AID 641, 2007;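 active = luminescence count or its row- and column-corrected plate score outside the 99.7% band of the plate's sample wells, on either side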
M1 antag = antagonists of rat M1 muscarinic receptor. Muscarinic acetylcholine receptor M1 (Rattus norvegicus), P08482. CHO-M1 cells, Fluo-4 calcium, ACh EC80 antagonist mode; stronger effect = lower value. B-score at 10 µM. 3.4% of 64,000 active;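 active = calcium fluorescence response, raw or row-and-column corrected B-score, differing from the plate sample mean either way at a set confidence level, mostly lower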
DAT uptake mod = changed hDAT dopamine uptake under cocaine IC80, either direction, primary screen, cocaine antagonist project, cell-based, LLC-PK1 hDAT, [14C]-dopamine uptake, MLSMR. B-score at 10 µM. 1.3% of 110,000 active. LLC-PK1 hDAT cells, [14C]-dopamine uptake with cocaine IC80; actives deviate in either direction. AID 449768, 2010. Sodium-dependent dopamine transporter (Homo sapiens), Q01959;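 active = Z score or B-score, a plate-position-corrected score, falls beyond the plate's 99.7% confidence bounds, in either direction; inactive = both scores lie inside the 99.7% bounds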
FXIIa inh mix = human factor XIIa inhibitors, primary screen, biochemical, pooled compound mixtures, fluorogenic substrate | Coagulation factor XII (Homo sapiens), P00748 | purified FXIIa | inhibition, % at 5 µM | 0.2% of 62,000 active | AID 684, 2007
FXIa inh mix = FXIa protease inhibitors in compound pools, primary screen, biochemical, 10-compound mixtures; Coagulation factor XI (Homo sapiens), P03951; purified FXIa, fluorogenic substrate, pooled mixtures; inhibition, % at 5 µM; 0.19% of 62,000 active; AID 680, 2007;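 note: each value is inhibition by a whole ten-compound pool holding the compound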
Target sequence (P03951 19-387 limits assumed): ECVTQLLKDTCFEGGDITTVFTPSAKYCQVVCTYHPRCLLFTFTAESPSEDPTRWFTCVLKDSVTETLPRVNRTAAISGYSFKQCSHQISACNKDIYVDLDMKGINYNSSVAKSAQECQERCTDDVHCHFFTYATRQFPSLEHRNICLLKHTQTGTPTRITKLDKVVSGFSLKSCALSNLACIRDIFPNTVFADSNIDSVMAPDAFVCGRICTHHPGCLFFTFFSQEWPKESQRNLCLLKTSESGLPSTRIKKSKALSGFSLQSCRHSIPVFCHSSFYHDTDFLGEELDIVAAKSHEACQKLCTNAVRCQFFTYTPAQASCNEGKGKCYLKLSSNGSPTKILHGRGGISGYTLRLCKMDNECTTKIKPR
Target sequence (P03951 388-625 limits assumed): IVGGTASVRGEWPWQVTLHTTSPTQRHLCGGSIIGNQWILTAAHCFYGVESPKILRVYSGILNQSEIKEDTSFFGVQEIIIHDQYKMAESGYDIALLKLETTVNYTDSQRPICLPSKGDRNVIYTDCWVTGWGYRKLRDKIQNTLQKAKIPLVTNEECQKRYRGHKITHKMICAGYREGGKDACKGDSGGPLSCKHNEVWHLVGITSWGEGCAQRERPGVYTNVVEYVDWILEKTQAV
A number is an active result; 0 = inactive; - = no result given. Cut-off read from the data, not from the text of the source, unless noted: active = inhibition above about 20% (passing the limit was not always enough); inactive = the rest.

SMILES | M1 ag | D1 allo mod | M1 antag | DAT uptake mod | FXIIa inh mix | FXIa inh mix
Cc1nnc(C)n1N1C(=O)c2cccc3cccc(c23)C1=O | 0 | 0 | 0 | - | 0 | 0
Cc1c(C)n(Cc2ccccc2)c2ncnc(N)c12 | 0 | -2.84 | 0 | 0 | 0 | 0
COCCN1Cc2cccc(C(=O)Nc3ccc(S(=O)(=O)N4CCCCC4)cc3)c2C1=O | - | 6.8 | - | - | 0 | 0
CN(CC(=O)N1CCN(c2ccccc2F)CC1)S(=O)(=O)c1cnc[nH]1 | - | - | - | 0 | - | -
CN1CCC(=NNC(=O)CSCc2ccccc2)CC1 | - | - | - | 0 | - | -
CC(=O)Nc1nc(CC(=O)c2ccccc2)cs1 | 0 | - | 0 | 0 | 0 | 36
Cn1c(C(=O)Nc2ccc3c(c2)OCCO3)cc2sccc21 | 0 | -2.7 | 0 | 2.2 | 0 | 0
CCn1cc(C(=O)NCC2CCCO2)c(=O)c2cc(S(=O)(=O)N3CCCCCC3)ccc21 (stereo not given) | 0 | 0 | 0 | 0 | 0 | 0
COc1ccc(/C(O)=C2/C(=O)C(=O)N(CCN(C)C)C2c2ccccc2)cc1Cl (stereo not given) | 0 | - | 1 | 0 | 0 | 0
O=C(CCCCn1c(=O)c2ccccc2n(Cc2ccc(F)cc2Cl)c1=O)NCc1ccco1 | 0 | 14 | 0 | 0 | 0 | 0
C=CCn1nnc2sc3c(c2c1=O)CCC(C)C3 (stereo not given) | - | - | - | 0 | 0 | 0
Cc1ccc(OCC(=O)Nc2cccc(O)c2)cc1C | 0 | 0 | 0 | 0 | 0 | 0
Cc1nc(NC2=NCN(CCc3ccccc3)CN2)nc2c(C)cccc12 | 0 | 0 | 0 | - | 0 | 0
Cn1c(Cn2c(=O)sc3ccccc32)nnc1SCC(=O)NC1CCCC1 | 0 | 0 | 0 | 7.6 | 0 | 0
OC(CN1CCN(c2ccccn2)CC1)Cn1c2ccccc2c2ccccc21 (stereo not given) | 0 | -2.7 | 0 | 0 | 0 | 0
COc1ccc(/C=N/NC(=O)CN2CCS(=O)(=O)CC2)cc1 | - | - | - | 0 | - | -
Cc1ccc(CNC(=O)c2cc3c(C)nc4ccccc4c3o2)cc1 | - | - | - | 0 | - | -
Cc1ccc(CSCC(=O)N/N=C/c2sccc2C)cc1 | - | - | - | 3.2 | - | -
COc1cc(NC(=O)Nc2cccc(Cl)c2)c(OC)cc1NC(=O)CN1CCCCC1 | 0 | -4 | 0 | 0 | 0 | 0
Cc1cc(C)cc(NC(=O)C2CCCC2)c1 | 0 | 0 | 0 | 0 | 0 | 0
COCc1nnc(NC(=O)CSc2ccccc2)s1 | 0 | 0 | 0 | -2.6 | 0 | 0
O=C(Nc1ccc2ccccc2c1)c1cnccn1 | 0 | -2 | 0 | 0 | 0 | 0
Cc1cc(C(=O)CN2C(=O)C3CC=CCC3C2=O)c(C)n1-c1ccccc1 (stereo not given) | 0 | -3.6 | 0 | 0 | 0 | 0
O=C1C(c2ccncc2)=C(O)c2ccccc21 | 0 | -2.5 | 0 | 0 | 0 | 0
Nc1cccnc1Sc1cccc(Cl)c1 | - | - | - | 0 | - | -
SMILES | M1 ag | D1 allo mod | M1 antag | DAT uptake mod | FXIIa inh mix | FXIa inh mix
O=C(O)CSC12CC3CC(C1)CC(C(=O)O)(C3)C2 | 0 | 0 | 0 | 0 | 0 | 24
O=C(Nc1ccccc1Cl)c1ccccc1Cl | - | - | - | 0 | - | -
CCOc1ccc(N(CC(=O)NCc2ccc(F)cc2)S(=O)(=O)c2c(C)noc2C)cc1 | 0 | 0 | 0 | 0 | 0 | 0
CCCCCc1c2c(cc(O)c1C(=O)O)OC(=O)c1c(cc(OC)cc1C(=O)CCCC)O2 | - | - | - | 5.3 | - | -
CCNC(=S)N/N=C/c1ccc(OCC(=O)Nc2ccc(C)cc2)cc1 | - | - | - | -2.9 | - | -
CN(C)C(=O)CSc1nnc2sc3ccccc3n12 | 0 | - | 0 | 0 | 0 | 0
COc1ccc2cc3c(N)nn(C(=O)C4CCC(C(C)(C)C)CC4)c3nc2c1 (stereo not given) | - | - | - | 0 | - | -
COc1ccc2c(c1OC)C(=O)N(c1cccc(C(F)(F)F)c1)C2 | 0 | -2.7 | 0 | 0 | 0 | 0
O=C(CSc1nc2ccccc2o1)Nc1ccccc1N1CCCCCC1 | 0 | 0 | 0 | 0 | 0 | 38
Cc1ccc2c(C)nc(NC3=NCN(CCc4ccccc4)CN3)nc2c1 | 0 | 0 | -12.6 | - | 0 | 0
CN(C)C(CNS(=O)(=O)c1ccc(Cl)cc1)c1cccnc1 (stereo not given) | - | - | - | 0 | - | -
Cc1c(N=Cc2c(O)n(Cc3ccco3)c(=O)c3ccccc23)c(=O)n(-c2ccccc2)n1C | 0 | 0 | -2.8 | 0 | 0 | 0
O=c1[nH]c2ccc(Cl)cc2c(-c2ccccc2)c1SC(=S)N1CCCCC1 | - | - | - | 3.4 | - | -
O=C(Nc1ccc2c(c1)OCCO2)c1ccccc1F | 0 | 0 | 0 | -1.8 | 0 | 0
Cc1ccc(CNC(=O)C2CCCN(S(=O)(=O)c3c(C)noc3C)C2)cc1 (stereo not given) | - | - | - | 0 | - | -
O=C(CSc1nc2ccccc2c(=O)n1Cc1ccco1)c1ccc(F)cc1 | 0 | 0 | 0 | 0 | 0 | 0
O=C1OCCC1N1C(=O)c2ccccc2S1(=O)=O (stereo not given) | 0 | -4.3 | 0 | 0 | 0 | 0
CCOC(=O)C1CCN(Cc2ccc(C(=O)OC)cc2)CC1 | 41 | 0 | -5.6 | 0 | 0 | 0
Cc1sc2nc(CN(C(=O)c3cccs3)C3CCCC3)[nH]c(=O)c2c1C | 0 | 0 | 1.9 | 0 | 0 | 0
C/C=C/c1ccc(Oc2nnnn2-c2ccc(C(N)=O)cc2)c(OC)c1 | 0 | -6.5 | 0 | 0 | 0 | 0
CN(C)c1nc(Oc2ccc(/C=N/O)cc2)nc(N(C)C)n1 | 0 | 0 | 0 | 0 | 0 | 0
CCN(CC)CCC(=O)Nc1ccc2c(c1)N(C(=O)CN(CC)CC)c1ccccc1CC2 | - | - | - | 0 | - | -
FC(F)(F)c1cc(-c2cccs2)nc(-n2cc(Br)cn2)n1 | - | - | - | 0 | - | -
O=C(NC(Cc1ccccc1)c1ccc2c(c1)OCCCO2)c1ccccc1F (stereo not given) | - | - | - | 2.6 | - | -
COc1ccc(C)cc1NC(=O)C(C)N(c1ccc(C)cc1)S(C)(=O)=O (stereo not given) | - | - | - | 2.7 | - | -
COc1ccc(NC(=O)N(CCO)Cc2cc3c(C)cc(C)cc3[nH]c2=O)cc1 | 0 | 0 | 0 | 2.9 | 0 | 0
Cc1ccc(CNC(=O)C2CCN(S(=O)(=O)c3c(C)noc3C)CC2)cc1 | 0 | 0 | 0 | 0 | 0 | 0
